Entries with a potency or affinity are not part of this list. Activity calls are given as the source filed them.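 How the source made its calls: active means fitted half-maximal concentration for loss of cell signal no higher than twice the top valid tested concentration; inconclusive means flat curve at 30 to 70% inhibition, or poor fit; inactive means flat within 30%, signal rise, or potency above limit.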
Assay: MDA-MB-231 cell growth inhibition, dose response, cytotoxicity control for RAD54 inhibitor project, CellTiter-Glo luminescence, cherry-pick (AID 651692);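 further: 0% = median of sample compound wells and -100% = staurosporine control wells; more negative values mean stronger loss of viable cell signal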
Conditions: MDA-MB-231 viability, 24 h; series mostly up to 26 µM; activity change, negative = growth inhibition: at the top concentration

Structure (SMILES) | activity change, negative = growth inhibition
O=C(Nc1nnc(COc2ccc(F)cc2)s1)c1ccco1 | 8.23% (inactive)
Cc1cccc(Cn2c(Sc3nc(C)cs3)nc3c2c(=O)[nH]c(=O)n3C)c1 | 14.1% (inactive)
CN1CCN(CC(=O)Nc2nc(-c3c[nH]c4ccccc34)cs2)CC1 | 0.076% (inactive)
COc1ccc(-c2cc(NC=O)c3ncc(-c4cccc(C(=O)NCCN(C)C)c4)n3c2)cc1 | -4.06% (inactive)
CCCCN(C)CCNC(=O)c1cc2c(-c3cccc(OC)c3)nn(C)c2s1 | -21.9% (inactive)
Cc1cc(C)c2c(c1)c1nnc(SCCN3CCCCC3)nc1n2C | -8.21% (inactive)
CCN1CCN(C(=S)Nc2ccc3nc(N4CCN(C)CC4)cc(C)c3c2)CC1 | -0.729% (inactive)
CN(C)CCN(C(=O)c1ccc2c(c1)OCCO2)c1nc2c(Cl)cccc2s1 | 3.6% (inactive)
C=CCc1ccccc1OCC(O)CN1CCN(CCN2C(=O)c3cccc4cccc(c34)C2=O)CC1 (stereo not given) | -13.7% (inactive)
O=C(CS(=O)(=O)c1ccccc1)Nc1ccc(Br)cn1 | 8.12% (inactive)
CNC(C)C#Cc1ccc2oc3cccc(OC)c3c(=O)c2c1 (stereo not given) | 3.46% (inactive)
Cc1cccn2c(=O)c3cc(C(=O)NCCc4ccccc4)c(=N)n(CCCn4ccnc4)c3nc12 | -4.6% (inactive)
CCCCN(C)CCNC(=O)c1cc2cc3ccc(OC)cc3nc2o1 | 5.69% (inactive)
CN(C)CCNc1cc(-c2ccncc2)nc2ccccc12 | 13.6% (inactive)
COc1ccccc1Nc1c2ccccc2nc2ccccc12 | -3.7% (inactive)
COc1ccc(C(=O)CN2CCN(CCN3C(=O)c4cccc5cccc(c45)C3=O)CC2)cc1 | 2.15% (inactive)
CCN(CC)CCCNC(=O)c1cc2c(=O)n(C)c3ccccc3c2n1C | -6.68% (inactive)
Oc1ccc(CCNc2c3ccccc3nc3ccccc23)cc1O | -15% (inactive)
Cc1ccc2c(c1)c1nc3ccccc3nc1n2CCN1CCOCC1 | -0.209% (inactive)
COc1cc2sc3cc(NCC[C@@H]4CCCN4C)ccc3c(=O)c2cc1OC | 3.51% (inactive)

Structure (SMILES) | activity change, negative = growth inhibition
CCN(CC)CCCNc1nc(-c2ccccc2)nc2ccccc12 | -2.13% (inactive)
CC(C)NC1CCC(Nc2ccnc3cc(Cl)ccc23)CC1 (stereo not given) | 2.57% (inactive)
O=C(CN1CCCC1)Nc1ccc(-c2nc3cc(NC(=O)CN4CCCC4)ccc3o2)cc1 | -7.28% (inactive)
CC(=O)Nc1cc(-c2ccc(N3CCN(C)CC3)cc2)cn2c(-c3ccc(S(C)(=O)=O)cc3)cnc12 | -10.1% (inactive)
c1c[nH]c(CN2CCN(Cc3ncc[nH]3)CC2)n1 | 2.65% (inactive)
CCOc1ccc2[nH]c3c(NCCN(C)C)ncnc3c2c1 | -4.38% (inactive)
CN(C)CCNC(=O)c1cccc(-c2cnc3c(NC=O)cc(-c4cccs4)cn23)c1 | 5.06% (inactive)
CCN(CC)CCCNC(=O)c1cc2c(-c3ccc(Cl)cc3)nn(C)c2s1 | -1.26% (inactive)
COc1ccc(Nc2cc(C)nc3ccc(OC)cc23)cc1 | -3.78% (inactive)
CCOCCCNC(=S)Nc1ccc2nc(N3CCCC3)cc(C)c2c1 | -4.85% (inactive)
Cc1ccc2nc(C)cc(Nc3ccc4c(c3)OCCO4)c2c1 | -16.2% (inactive)
CCC(=O)N(Cc1cc2cc(OC)ccc2[nH]c1=O)c1cc(C)ccc1C | 4.92% (inactive)
CN(C)CCN(C(=O)c1ccco1)c1nc2cc3c(cc2s1)OCCO3 | -3.18% (inactive)
COc1cc2[nH]c3c(=O)n(CCN4CCCCC4)cnc3c2cc1OC | 1.1% (inactive)
O=C(Nc1ccc(Nc2ccncc2)cc1)c1ccc(Nc2ccnc3ccc([N+](=O)[O-])cc23)cc1 | 2.9% (inactive)
CCN(CC)CCCNC(=O)C1CCN(c2ncnc3c2sc2cccc(F)c23)CC1 | 0.901% (inactive)
c1ccc(-c2nc(NCCCn3ccnc3)c3oc4ccccc4c3n2)cc1 | -13.3% (inactive)
CCc1ccc2nc3nc(C)cc(C)c3c(N)c2c1 | 4.96% (inactive)
CCCCN(CC)CCCNC(=O)c1cc2c(-c3ccc(OC)c(OC)c3)nn(C)c2s1 | 5.82% (inactive)
CCN(CC)S(=O)(=O)c1ccc(Cl)c(C(=O)Nc2nnc(C)s2)c1 | 3.35% (inactive)
